Test results from PubChem BioAssay AID588689 (Southern Research Specialized Biocontainment Screening …, 2011).
The whole screen tested about 340,000 compounds, of which about 1,000 (0.29%) were called active. No stated cut-off is given here; in the data, inconclusive means inhibition above about 29% without an active follow-up result; inactive means below that. Not all results are given here. Potency and affinity values are given separately.

What follows are compounds tested against Genome polyprotein (Dengue virus type 2 (strain 16681-PDK53)) (UniProt P29991) (assay: flavivirus cap methylation enzyme inhibition – biochemical, confirmation dose response, primary screen (AID 588689)). Details: Dengue-2 NS5 methyltransferase capping enzyme assay, at 25 µM, stronger effect = higher value.

inhibition, inactive:
CN(C1CCCCC1)S(=O)(=O)c1ccc(S(=O)(=O)N2CCN(C(=O)c3ccccc3F)CC2)cc1 -5.65%, Cc1onc(-c2ccccc2)c1C(=O)Nc1ccc(Cl)cn1 -2.24%, Cc1cc(NC(=O)CSCc2nc(-c3cccc(F)c3)oc2C)no1 4.17%, COc1ccc(N(CC(=O)NCCSC2CCCCC2)S(=O)(=O)c2ccc(C)cc2)cc1 -4.51%, Cc1ccc(N2C(=O)C(Cl)=C(N3CCOCC3)C2=O)c(C)c1 5.79%, CN1CCN(C2=C(Cl)C(=O)N(c3cccc(Cl)c3)C2=O)CC1 12.9%, O=C1C(Cl)=C(N2CCCCCC2)C(=O)N1c1ccc(Cl)cc1 2.94%, O=C1C(Cl)=C(N2CCCCCC2)C(=O)N1c1ccccc1 -0.82%, CC1CCCN(C2=C(Cl)C(=O)N(c3cccc(Cl)c3)C2=O)C1 (stereo not drawn) 5.18%, Cc1cccc(N2C(=O)CC(N3CCOCC3)C2=O)c1 (stereo not drawn) 0%, COc1cc(C(=O)C(O)c2ccc(O)c(OC)c2)ccc1O (stereo not drawn) 0%, CN(Cc1cnn(-c2ccc(F)cc2)c1)Cc1nc(Cc2ccccc2)no1 -8.38%, COC(=O)c1ccccc1C(=O)N1CCC(CCC(=O)NC2CC2)CC1 -9.72%, CC(C)NC(=O)CSc1nccc(-c2cccs2)n1 6.26%, CC(=O)C1=NN(c2ccccc2)C2(S1)S/C(=C\c1ccccc1)C(=O)N2c1ccccc1 (stereo not drawn) 3.22%, Cc1ccc(SCCc2cc[n+](CC(=O)c3ccccc3)cc2)cc1 -23.5%, CCOc1ccc(-n2c(SCc3cc(=O)oc4cc(C)ccc34)nnc2-c2cccnc2)cc1 -5.85%, COCC(COS(N)(=O)=O)Cc1ccccc1 (stereo not drawn) -5.61%, C/C(=N\NS(=O)(=O)c1ccccc1)c1ccc2c(c1)OCCO2 -5.78%, CC(=O)NCCc1nc2cc(NC(=O)c3ccc(F)cc3)ccc2n1C 0.65%, COc1ccc(C2=CC(=O)CC(C)(C)C2)cc1OC -7.08%, CCn1c(CNC(=O)c2ccccc2F)nnc1SCC(=O)Nc1nncs1 -2.93%, COC(=O)c1cccc(N2C(=O)c3cccnc3C2=O)c1 1.12%, O=C1C(Cl)=C(N2CCCC2)C(=O)N1c1ccc(F)cc1 10.2%, O=C1C(Cl)=C(N2CCCCCC2)C(=O)N1c1ccc(Br)cc1 4.71%, Cc1ccc(N2C(=O)C(Cl)=C(NCCO)C2=O)c(C)c1 -3.68%, COC(=O)c1cccc(N2C(=O)C3CC=CCC3C2=O)c1 (stereo not drawn) -7.22%, Cc1ccc(N2C(=O)C(Cl)=C(N3CCCCCC3)C2=O)c(C)c1 -10.4%
